Among the data in PubChem BioAssay (NCATS) are outcome and Potency values, retold here.

Results filed as inconclusive are left out. The source made the active and inactive calls. Unless noted, calls come from the whole dose curve; as a rule, active = well fitted curve in the direction sought with a large enough effect; inconclusive = small, poorly fitted or top-dose-only effect, or another doubt; inactive = no such curve, though single readings can be large; an effect the other way counts as inactive or inconclusive.

Assay [1] is described as follows: Cytometric Cell-Based qHTS for Inhibitors of the mTORC1 Signaling Pathway in MEF (Tsc2-/-, p53-/-) Cells (AID 2660).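 Note: Tsc2 and p53 null MEFs carrying empty vector with compound for 24 h; percent of cells above a phospho-rpS6 to PI ratio cutoff in each well; series mostly up to about 38 µM.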 The gist of the method:
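Cells are plated, treated with compound for 24 hrs at 37 degree Celsius, then fixed, blocked and immunostained for phospho-rpS6 Ser235/236. Propidium iodide counterstain follows. Per-well % positive cells is derived from the PI-normalized phospho-S6 signal.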
For orientation: qHTS replaces the single test concentration by a dilution series.

A short description of assay [2]: High Content Imaging Cell-Based qHTS for Inhibitors of the mTORC1 Signaling Pathway in MEF (Tsc2-/-, p53-/-) Cells (AID 2666).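 Note: percent of cells scored positive for phospho-rpS6 Ser235/236 immunostaining by imaging.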 An outline of the steps:
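MEF Tsc2-/- p53-/- (empty vector), DMEM/10% FBS; cpd 24 h 37 °C; PFA fix, Alexa-488 p-rpS6 S235/236 Ab, Hoechst; imaged; rapamycin-defined inhibition; % positive cells/well.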

Assay [3] can be described thus: High Content Imaging Cell-Based qHTS for Inhibitors of the mTORC1 Signaling Pathway in MEF Cells (AID 2667).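 Note: Tsc2-/- p53-/- MEFs stably re-expressing wild-type Tsc2 exposed 24 h; series mostly up to about 38 µM.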 The gist of the method: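 Read-out is the share of phospho-rpS6-positive cells per well, from Hoechst-normalized Alexa-488 Ser235/236 staining imaged on IN Cell. Cells: WT Tsc2-expressing Tsc2-/-, p53-/- MEFs exposed to compound for 24 hrs.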
Assay [4] can be described thus: Cytometry Cell-Based qHTS for Inhibitors of the mTORC1 Signaling Pathway in MEF cells (AID 2668).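 Note: Tsc2-/- p53-/- mouse embryonic fibroblasts stably re-expressing wild-type Tsc2; percent cells positive for phospho-rpS6 Ser235/236 relative to propidium iodide stain; series mostly up to about 38 µM.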 The gist of the method:
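In MEFs grown in DMEM + 10% FBS, a 24 hrs compound exposure preceded imaging of phospho-rpS6 Ser235/236 by laser-scanning cytometry.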

Assay [5] in a line: Validation screen for small molecules that induce DNA re-replication in MCF 10A normal breast cells (AID 463097). Note: nearly all actives have a fitted effect of over 60% in size. The gist of the method:
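Following 48 hr compound incubation (37 C, 5% CO2), MCF 10A cells receive Hoechst for 40 min at 37 C. Nuclei are then scanned (excitation 405 nm, emission 500-530 nm) for total fluorescence intensity.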

Assay [6] deals with Ubiquitin carboxyl-terminal hydrolase 2 (Homo sapiens) (UniProt O75604). The assay is described as follows: qHTS Validation Assay for Inhibitors of Ubiquitin-specific Protease USP2a Using CHOP2 as the Reporter (AID 463106). The gist of the method:
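Fluorescence read-out at Ex 485nm/Em 531nm after 60min RT, following addition of 25nM Ub-CHOP2 plus 25nM reporter substrate to USP2 core (10nM) pretreated 30min with compound. Data normalized to NEM full inhibition; concentration-response curves fitted.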

The target of assay [7] is DNA polymerase III PolC-type (Bacillus subtilis (strain 168)) (UniProt P13267). The experiment in a line: qHTS Validation Assay for the Inhibitors of DNA Replication in Gram-Positive Bacteria (AID 485295).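 Note: reconstituted holoenzyme with PolC plus beta clamp SSB and primase; PicoGreen fluorescence of double-stranded DNA made on primed circular M13 template; series mostly up to about 57 µM.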 An outline of the steps: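 Inhibition of DNA synthesis by the reconstituted PolC holoenzyme, monitored through PicoGreen staining of dsDNA formed from ssM13Gori, dNTPs and NTPs, with compound preincubation and room-temperature reaction.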
Sequence of DNA polymerase III PolC-type (Bacillus subtilis (strain 168)) (P13267 whole entry, looked up): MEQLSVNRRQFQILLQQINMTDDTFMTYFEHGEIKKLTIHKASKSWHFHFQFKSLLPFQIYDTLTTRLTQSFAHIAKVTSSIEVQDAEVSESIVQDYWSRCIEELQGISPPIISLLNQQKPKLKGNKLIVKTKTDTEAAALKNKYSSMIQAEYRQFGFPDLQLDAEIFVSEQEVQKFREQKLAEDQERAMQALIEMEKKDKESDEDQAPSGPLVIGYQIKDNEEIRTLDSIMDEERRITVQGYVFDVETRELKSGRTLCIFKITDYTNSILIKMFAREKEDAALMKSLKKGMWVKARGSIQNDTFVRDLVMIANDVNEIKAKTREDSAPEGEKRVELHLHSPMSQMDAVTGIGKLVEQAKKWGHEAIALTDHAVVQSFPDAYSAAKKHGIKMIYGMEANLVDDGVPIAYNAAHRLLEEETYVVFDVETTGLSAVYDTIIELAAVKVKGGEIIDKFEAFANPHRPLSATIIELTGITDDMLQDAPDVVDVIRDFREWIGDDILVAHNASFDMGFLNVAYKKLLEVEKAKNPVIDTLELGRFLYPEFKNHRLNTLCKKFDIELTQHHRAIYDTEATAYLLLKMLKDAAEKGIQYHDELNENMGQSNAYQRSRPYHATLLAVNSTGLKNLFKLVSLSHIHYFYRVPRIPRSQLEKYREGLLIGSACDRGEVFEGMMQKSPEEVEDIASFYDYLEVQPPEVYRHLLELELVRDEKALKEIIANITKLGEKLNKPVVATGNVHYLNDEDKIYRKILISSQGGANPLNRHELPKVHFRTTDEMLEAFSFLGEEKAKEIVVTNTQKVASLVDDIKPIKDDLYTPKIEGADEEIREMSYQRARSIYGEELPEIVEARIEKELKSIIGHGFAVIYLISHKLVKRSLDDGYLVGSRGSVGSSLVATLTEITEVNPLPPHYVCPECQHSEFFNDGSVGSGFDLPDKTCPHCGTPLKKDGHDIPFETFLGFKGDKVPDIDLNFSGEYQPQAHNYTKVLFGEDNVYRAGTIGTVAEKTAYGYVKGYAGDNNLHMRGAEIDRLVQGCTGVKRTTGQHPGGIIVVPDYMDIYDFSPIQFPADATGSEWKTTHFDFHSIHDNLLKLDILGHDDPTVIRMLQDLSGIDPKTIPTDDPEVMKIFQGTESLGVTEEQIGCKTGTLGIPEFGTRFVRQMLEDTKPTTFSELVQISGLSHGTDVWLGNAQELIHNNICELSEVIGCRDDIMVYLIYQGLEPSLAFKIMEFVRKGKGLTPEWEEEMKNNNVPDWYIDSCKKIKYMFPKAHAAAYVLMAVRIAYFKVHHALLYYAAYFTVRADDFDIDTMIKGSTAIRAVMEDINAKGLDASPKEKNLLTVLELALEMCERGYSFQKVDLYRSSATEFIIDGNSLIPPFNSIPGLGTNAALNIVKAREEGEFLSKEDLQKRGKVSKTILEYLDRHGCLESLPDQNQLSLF

Assay [8] concerns the target Tumor susceptibility gene 101 protein (Homo sapiens) (UniProt Q99816). The assay is described as follows: qHTS Validation Assay for Iinhibitors of HIV-1 Budding by Blocking the Interaction of PTAP/TSG101 (AID 485342; calls by dose curve). An outline of the steps:
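Compound wells held the Tsg101 binding domain (10 uM) and a FITC-conjugated PTAP peptide (50 nM) in buffer at pH 7.5 containing 0.15 M NaCl and 0.01% Tween 20; polarization was recorded after 20 min, r.t.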

A short description of assay [9]: qHTS Validation Assay to Find Inhibitors of Chronic Active B-Cell Receptor Signaling (AID 485345; active = well fitted curve in the direction sought with a large enough effect in the main read-out, with a control signal flat, not every such curve was filed as active). An outline of the steps: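 TMD8 ABC-DLBCL cells stably carrying doxycycline-inducible IkappaBalpha–green luciferase fusion plus unfused red luciferase; compounds 46 uM to 3 nM, 4 h at 37C with doxycycline. Corrected green/red luminescence ratio normalized to 10 uM MG-132 and basal cell wells; curves fitted.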

In assay [10] the target is Beta-2 adrenergic receptor (Homo sapiens) (UniProt P07550). The experiment in a line: qHTS validation assay of beta-arrestin-biased ligands of beta2-adrenergic receptor (AID 485366). An outline of the steps: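 Compound series up to 46 microM applied to beta2-AR/beta-arrestin Tango cells, 18 hr, 37 degrees C, 5% CO2. Read-out: tTA-driven luciferase luminescence, converted to %Activity; concentration-response curves assigned curve classes.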
Sequence of Beta-2 adrenergic receptor (Homo sapiens) (P07550 whole entry, looked up): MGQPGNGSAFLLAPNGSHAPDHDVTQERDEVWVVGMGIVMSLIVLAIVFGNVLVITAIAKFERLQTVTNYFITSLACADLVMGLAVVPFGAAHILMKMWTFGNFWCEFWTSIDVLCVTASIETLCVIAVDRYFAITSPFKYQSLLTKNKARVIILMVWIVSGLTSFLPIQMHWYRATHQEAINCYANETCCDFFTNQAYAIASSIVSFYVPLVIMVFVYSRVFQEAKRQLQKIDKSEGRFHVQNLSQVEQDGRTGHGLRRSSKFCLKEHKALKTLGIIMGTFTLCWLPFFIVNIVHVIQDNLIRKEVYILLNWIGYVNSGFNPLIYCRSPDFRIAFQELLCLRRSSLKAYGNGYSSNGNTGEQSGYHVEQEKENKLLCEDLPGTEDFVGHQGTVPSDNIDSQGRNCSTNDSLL

The target in assay [11] is ATP-dependent 6-phosphofructokinase (Trypanosoma brucei brucei) (UniProt O15648). The assay is described as follows: qHTS Validation Assay to Find Inhibitors of T. brucei phosphofructokinase (AID 485368). An outline of the steps: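 qHTS format, up to 57 uM. PFK 1.25 nM; F6P 0.5 mM; ATP 0.1 mM; 5 mM MgCl2, 0.01% Tween20, 0.1% BSA; 0.1 M TEA pH 8.0; 45 min RT; ADP-Glo readout; no-enzyme control = full inhibition.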
Sequence of ATP-dependent 6-phosphofructokinase (Trypanosoma brucei brucei) (O15648 whole entry, looked up): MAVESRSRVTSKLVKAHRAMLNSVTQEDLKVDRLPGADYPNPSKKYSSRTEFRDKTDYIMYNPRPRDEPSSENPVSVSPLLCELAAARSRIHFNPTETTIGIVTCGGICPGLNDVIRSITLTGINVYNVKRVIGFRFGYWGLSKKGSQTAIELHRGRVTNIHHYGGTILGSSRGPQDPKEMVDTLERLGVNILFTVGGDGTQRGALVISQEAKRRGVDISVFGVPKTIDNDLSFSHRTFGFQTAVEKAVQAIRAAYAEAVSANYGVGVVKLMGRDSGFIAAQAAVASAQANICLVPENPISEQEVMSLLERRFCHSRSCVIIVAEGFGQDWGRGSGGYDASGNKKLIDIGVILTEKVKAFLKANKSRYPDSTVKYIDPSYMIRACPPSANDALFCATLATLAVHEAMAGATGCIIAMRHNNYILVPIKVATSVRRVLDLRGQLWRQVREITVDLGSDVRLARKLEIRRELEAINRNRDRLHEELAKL

The nature of assay [12]: Quantitative high throughput screen for delayed death inhibitors of the malarial parasite plastid, 96 hour incubation (AID 488745). Note: nearly all actives have a fitted effect of over 70% in size. Note: potency is the fitted concentration of half-maximal effect. An outline of the steps: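 Readout is firefly luciferase luminescence from an integrated reporter in P. falciparum; lower signal marks inhibited growth. Cultures at 2% hematocrit and 0.1% parasitemia were treated with compound across two generations (96 h, 37 C, 5% CO2).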

Assay [13] in a line: Quantitative high throughput screen for delayed death inhibitors of the malarial parasite plastid, 48 hour incubation (AID 488752). Note: nearly all actives have a fitted effect of over 65% in size. The gist of the method:
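First, compound was pinned into RPMI 1640 medium containing 0.5% Albumax. Next, reporter-parasite-infected erythrocytes were added to 2% hematocrit and 0.1% parasitemia. After 48 h at 37 C under 5% CO2, luciferase detection reagent was added and luminescence read.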

Assay [14] has as its target Thioredoxin reductase 1, cytoplasmic (Rattus norvegicus) (UniProt O89049). The experiment in a line: qHTS Assay for Substrates of Mammalian Selenoprotein Thioredoxin Reductase 1 (TrxR1) (AID 488772).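 Note: series mostly up to about 57 µM; a drop in NADPH fluorescence below the no-compound background marks a TrxR1 substrate.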 The gist of the method:
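In this dual-purpose format, potential substrates are identified from the first fluorescence read after selenite addition, not from the 8-minute delta. Rat enzyme is preincubated with NADPH and then with compound at ~22 deg C.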

The target is the same in assay [15]. The assay is described as follows: qHTS Assay for Inhibitors of Mammalian Selenoprotein Thioredoxin Reductase 1 (TrxR1) (AID 488773).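 Note: drop in NADPH fluorescence over an 8 min run after selenite addition; series mostly up to about 57 µM; nearly all actives have a fitted effect of over 40% in size.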 The settings on record: Potency: inhibition. An outline of the steps:
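Inhibition is scored from the loss of NADPH fluorescence between first and last reads of an 8-min kinetic run. Selenite (400 uM) was the substrate, added after 15 min compound preincubation at room temperature.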

Assay [16] addresses Flap endonuclease 1 (Homo sapiens) (UniProt P39748). The experiment in a line: qHTS Validation Assay for the Inhibitors of Human Flap endonuclease 1 (FEN1) (AID 488816). An outline of the steps: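 Enzyme reagent 10 nM; cpds pinned; 15 min RT preinc.; substrate 50 nM final; reads t=0 and 15 min; no-enzyme buffer wells as neg. control; normalized data, 4-parameter Hill fit.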

In assay [17] the target is M-phase phosphoprotein 8 (Homo sapiens) (UniProt Q99549). The assay is described as follows: qHTS Validation Assay for Inhibitors for MPP8 Chromodomain Interactions with Methylated Histone Tails (AID 488949).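 Note: AlphaScreen signal from MPP8 chromodomain bound to biotinylated H3K9me3 peptide; top concentration of the series differs between compounds; nearly all actives have a fitted effect of over 55% in size.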 The gist of the method: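 Chemiluminescent proximity assay: histidine-tag capture via nickel acceptor beads, biotin peptide via streptavidin donor beads. Protein and peptide each at 50 nM, pH 7.4, with 30 min incubations at room temperature for complex formation, compound exposure and bead binding.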
Sequence of M-phase phosphoprotein 8 (Homo sapiens) (Q99549 whole entry, looked up): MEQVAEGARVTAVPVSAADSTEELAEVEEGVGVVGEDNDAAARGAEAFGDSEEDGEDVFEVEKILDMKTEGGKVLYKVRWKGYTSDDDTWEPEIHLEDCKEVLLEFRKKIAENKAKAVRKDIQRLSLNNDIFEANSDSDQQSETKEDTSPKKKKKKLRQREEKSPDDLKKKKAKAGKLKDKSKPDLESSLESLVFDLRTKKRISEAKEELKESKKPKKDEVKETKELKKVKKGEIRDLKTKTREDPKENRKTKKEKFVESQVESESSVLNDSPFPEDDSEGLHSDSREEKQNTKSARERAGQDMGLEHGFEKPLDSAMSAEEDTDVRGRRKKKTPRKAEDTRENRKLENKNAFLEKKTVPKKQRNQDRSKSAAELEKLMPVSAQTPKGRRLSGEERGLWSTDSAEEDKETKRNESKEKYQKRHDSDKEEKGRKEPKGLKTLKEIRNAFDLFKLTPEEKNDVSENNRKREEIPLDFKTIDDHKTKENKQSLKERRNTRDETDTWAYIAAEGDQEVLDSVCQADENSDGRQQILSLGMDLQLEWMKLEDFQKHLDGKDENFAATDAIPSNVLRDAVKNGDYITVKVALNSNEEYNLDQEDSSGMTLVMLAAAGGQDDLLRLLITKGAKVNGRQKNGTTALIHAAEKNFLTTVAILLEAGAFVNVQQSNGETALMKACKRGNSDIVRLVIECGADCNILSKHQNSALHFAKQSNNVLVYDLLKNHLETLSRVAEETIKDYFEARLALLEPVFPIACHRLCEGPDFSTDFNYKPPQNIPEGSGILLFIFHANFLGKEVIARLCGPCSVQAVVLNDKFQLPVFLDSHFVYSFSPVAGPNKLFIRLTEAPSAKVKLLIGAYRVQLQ

The target of assay [18] is Chromobox protein homolog 1 (Homo sapiens) (UniProt P83916). The experiment in a line: qHTS Validation Assay for Inhibitors of HP1-beta Chromodomain Interactions with Methylated Histone Tails (AID 488953). Note: nearly all actives have a fitted effect of over 50% in size. Note: potency is the fitted concentration of half-maximal effect. The gist of the method:
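Disruption of preformed HP1-beta:H3K9me3 peptide complexes (both 50 nM, PBS pH 7.4 with 0.01% Tween-20) is measured by AlphaScreen after 30 min compound exposure at room temperature, using streptavidin donor and nickel chelate acceptor beads at 10 ug/mL final.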

Assay [19] deals with Methanococcus maripaludis chaperonin (MmCpn) (UniProt Q6LX38). The assay is described as follows: High-Throughput Screening for Modulators of Cytosolic Chaperonin Activity: MmCpn Primary Screen (AID 488978). An outline of the steps:
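HTRF readout (320 nm excitation, 590/665 nm emission) of ADP generated by 50 nM MmCpn hydrolysing 30 uM ATP during 10 min at 37C; compound preincubated 5 min RT.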

Sequence of Flap endonuclease 1 (Homo sapiens) (P39748 whole entry, looked up): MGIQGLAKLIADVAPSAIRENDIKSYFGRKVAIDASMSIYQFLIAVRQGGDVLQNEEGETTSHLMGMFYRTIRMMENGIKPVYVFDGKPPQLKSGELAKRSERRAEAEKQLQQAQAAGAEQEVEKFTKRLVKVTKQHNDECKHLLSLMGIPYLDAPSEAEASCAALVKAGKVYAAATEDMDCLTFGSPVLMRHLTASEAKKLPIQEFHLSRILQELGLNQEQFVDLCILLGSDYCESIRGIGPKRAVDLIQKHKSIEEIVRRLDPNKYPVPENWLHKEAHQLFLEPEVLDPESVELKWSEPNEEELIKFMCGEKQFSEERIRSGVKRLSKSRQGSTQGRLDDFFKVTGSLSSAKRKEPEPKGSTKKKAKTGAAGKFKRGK
Sequence of Thioredoxin reductase 1, cytoplasmic (Rattus norvegicus) (O89049 whole entry, looked up): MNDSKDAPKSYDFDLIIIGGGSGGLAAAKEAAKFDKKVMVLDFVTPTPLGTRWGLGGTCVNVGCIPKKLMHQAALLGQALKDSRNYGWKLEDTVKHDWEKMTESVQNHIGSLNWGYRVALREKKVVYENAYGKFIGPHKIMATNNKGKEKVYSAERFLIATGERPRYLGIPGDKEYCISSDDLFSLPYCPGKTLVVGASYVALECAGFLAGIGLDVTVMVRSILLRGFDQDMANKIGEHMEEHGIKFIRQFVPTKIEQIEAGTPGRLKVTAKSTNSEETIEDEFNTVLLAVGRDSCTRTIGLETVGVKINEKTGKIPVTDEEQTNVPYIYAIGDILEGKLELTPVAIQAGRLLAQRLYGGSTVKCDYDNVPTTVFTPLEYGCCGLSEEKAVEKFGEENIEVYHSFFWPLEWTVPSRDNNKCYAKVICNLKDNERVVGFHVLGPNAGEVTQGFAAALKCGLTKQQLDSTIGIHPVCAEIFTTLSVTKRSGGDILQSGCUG
Sequence of Chromobox protein homolog 1 (Homo sapiens) (P83916 whole entry, looked up): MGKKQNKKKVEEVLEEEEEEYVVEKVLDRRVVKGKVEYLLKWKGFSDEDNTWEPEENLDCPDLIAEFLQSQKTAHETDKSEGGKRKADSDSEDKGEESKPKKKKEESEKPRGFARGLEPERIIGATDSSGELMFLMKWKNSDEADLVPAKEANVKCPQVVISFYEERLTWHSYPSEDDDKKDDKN
Sequence of Ubiquitin carboxyl-terminal hydrolase 2 (Homo sapiens) (O75604 whole entry, looked up): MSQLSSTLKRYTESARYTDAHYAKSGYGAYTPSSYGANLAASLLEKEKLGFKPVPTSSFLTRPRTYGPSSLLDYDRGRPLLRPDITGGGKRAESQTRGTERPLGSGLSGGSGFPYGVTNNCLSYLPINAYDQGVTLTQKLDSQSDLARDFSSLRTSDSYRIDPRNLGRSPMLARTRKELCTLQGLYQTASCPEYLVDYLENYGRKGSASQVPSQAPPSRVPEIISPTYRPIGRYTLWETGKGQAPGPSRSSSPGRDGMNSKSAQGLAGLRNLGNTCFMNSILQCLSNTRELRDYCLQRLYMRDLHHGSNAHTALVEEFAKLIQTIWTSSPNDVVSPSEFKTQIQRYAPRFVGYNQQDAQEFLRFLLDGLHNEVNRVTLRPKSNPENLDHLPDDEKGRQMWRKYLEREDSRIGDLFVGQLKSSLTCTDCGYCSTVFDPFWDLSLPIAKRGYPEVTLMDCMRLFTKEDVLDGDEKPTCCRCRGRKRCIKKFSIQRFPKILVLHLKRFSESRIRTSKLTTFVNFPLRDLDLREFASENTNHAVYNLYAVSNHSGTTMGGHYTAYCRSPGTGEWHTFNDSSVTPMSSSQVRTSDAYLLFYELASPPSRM

For `CC(C)C[C@H](NC(=O)[C@H](O)[C@H](N)Cc1ccccc1)C(=O)O`, the outcome in [1], in [8], in assay [9], in assay [10] and in assay [14] was inactive. Moreover, the Potency result in assay [2], in [3], in [4], in assay [5], in assay [6] and in assay [7] was “inactive” in each case. Moreover, the Potency result in [11], in assay [12], in assay [13], in [15], in [16] and in assay [17] was “inactive” throughout. For the same molecule, the Potency entry in assay [18] was “inactive”.
With `COc1cc(CNC(=O)CCCCCCC(C)C)ccc1O`, the outcome in [1], in assay [8], in assay [9], in assay [10] and in assay [19] was inactive. Also, the Potency entry in assay [2], in assay [3], in [4], in assay [5], in assay [6] and in [7] was “inactive” throughout. The Potency result in assay [11], in assay [12], in assay [13], in assay [15], in assay [16] and in assay [17] was “inactive” in each case. Moreover, in assay [18], the Potency result is “inactive”.
For `CN1CCC2(CCN3CCc4c(oc5ccccc45)C3C2)N(C)C1=O` (configuration not stated), the result in assay [1], in assay [8], in assay [9], in assay [10], in [14] and in assay [19] was inactive. Besides, the Potency result in [2], in [3], in assay [4], in assay [5], in assay [6] and in [7] was “inactive” in each case. Further, the Potency entry in [11], in [12], in assay [13], in assay [15], in assay [17] and in assay [18] was “inactive” in each case.
For `CC(=O)NCCc1c[nH]c2ccc(O)cc12`, the result in assay [1], in assay [8], in assay [9], in [10], in assay [14] and in [19] was inactive. Further, the Potency result in [2], in assay [3], in [4], in assay [5], in [6] and in assay [7] was “inactive” each time. Moreover, the Potency entry in assay [11], in assay [12], in assay [15], in assay [16] and in assay [18] was “inactive” each time.
In the case of `CC(N)(C(=O)O)c1ccc(C(=O)O)cc1` (configuration not stated), the molecule was called inactive in assay [1], in assay [8], in [9], in assay [10], in assay [14] and in assay [19]. In addition, the Potency entry in assay [2], in assay [3], in assay [4], in [5], in [6] and in [7] was “inactive” each time. The Potency result in assay [11], in assay [12], in assay [13], in assay [15], in assay [16] and in [17] was “inactive” in each case. The Potency entry in assay [18] is “inactive”.
Regarding `NC1(C(=O)O)CCCCC1`, the molecule was classed as inactive in [1], in assay [8], in assay [9], in assay [10], in [14] and in [19]. For the same molecule, the Potency result in assay [2], in assay [3], in [4], in assay [5], in assay [6] and in assay [7] was “inactive” each time. The Potency entry in assay [11], in assay [12], in [13], in [15], in assay [16] and in assay [17] was “inactive” in each case.
Take `COc1ccccc1N1CCN(CCN(C(=O)c2ccc(F)cc2)c2ccccn2)CC1`: the outcome in assay [1], in assay [8], in assay [9], in [10] and in assay [19] was inactive. Moreover, the Potency result in assay [2], in assay [3], in [4], in [5], in assay [6] and in assay [7] was “inactive” throughout. Also, the Potency result in assay [11], in assay [12], in assay [15], in assay [16] and in assay [17] was “inactive” throughout.
On to `COc1ccc2c(c1)c(CC(=O)O)c(C)n2Cc1ccc(Cl)cc1`, for which the molecule was classed as inactive in [1], in [8], in assay [9], in assay [10], in [14] and in assay [19]. Moreover, the Potency entry in assay [2], in [3], in assay [4], in assay [5], in assay [6] and in assay [7] was “inactive” throughout. The Potency result in assay [11], in assay [15], in assay [16] and in assay [17] was “inactive” throughout. In addition, the Potency in assay [12] is 10.4 µM (active); in assay [18], 0.0067 µM (active).
